aSyn UTR act: Activators via SNCA 5'UTR binding, MLPCN; alpha-synuclein 5'UTR reporter, activators screen; actives 7.1% (n = 300,000); AID 1814; activity score, % (tested at 7.5 µM), hits read low; in the data active = activity score below about -60%
Numbers without * were called inactive. Only a sample is shown.

SMILES	aSyn UTR act
O=C(Nc1ccc2c(c1)OCO2)c1cc(-c2ccc(O)cc2)on1	-158*
CN(C)S(=O)(=O)c1ccc2nc(NC(=O)c3cccs3)sc2c1	-108*
CC(=Nc1ccccc1)c1sc2ccccc2c1O	-383*
Fc1ccc(-c2csc(Nc3ccccn3)n2)cc1	-77*
N/C(=N\OC(=O)CSc1ccccc1)c1ccncc1	-91*
CN(CCC#N)C(=O)CSc1ncnc2sc(-c3ccccc3)cc12	-106*
Cc1nnc(N/N=C/c2cccc(OCc3ccc(Cl)c(Cl)c3)c2)n1N	-83*
c1ccc(Sc2ccccc2CN2CCCC2)cc1	85
Cc1ccc2nc(NC(=O)CSc3nc4ccccc4o3)sc2c1	-143*
CC(=O)Nc1ccc(NC(=O)c2sc3nc4n(c(=O)c3c2C)CCCCC4)cc1	76
Cc1nn(-c2ccccc2)c(C)c1C(=O)OCC(=O)N(C)C1CCS(=O)(=O)C1 (stereo not drawn)	-90*
Cc1nc2c(-c3ccccc3)c(C)nn2c(N)c1-c1ccccc1	-137*
C=CCn1c(NCc2ccc(N(C)C)cc2)nc2ccccc21	-63*
O=C(COc1cc(Cl)ccc1Cl)Nc1ccc2c(c1)CCC2	-64*
Nc1cccc(-c2nc3ccccc3[nH]2)c1	-170*
CN(C)c1ccc(/C=C2\CCCc3c2nc2ccccc2c3C(=O)O)cc1	-121*
N#Cc1c(Cl)nsc1NC(=O)c1ccccc1	-66*
O=C(Nc1cccc(-c2ccc(N3CCCCC3)nn2)c1)C(F)(F)F	96
O=C(/C(=C(\[O-])c1ccccc1)[n+]1ccc2ccccc2c1)c1ccc(Cl)cc1	-63*
Cc1ccc(/C(C#N)=C\c2ccc(N3CCOCC3)o2)cc1	-313*
O=C(Nc1ccc(Cl)cc1)NC1CCCCC1	-175*
CCOc1ccc(NC(=O)CCc2c(C)nn(-c3ccc(N4CCCCC4)nn3)c2C)cc1	-81*
COc1ccc(OC)c(Nc2cc(-c3ccccc3)nc(N)n2)c1	68
COc1ccc(NC(=O)c2ccc3c(c2)OCCO3)cc1OC	-104*
Cc1cccnc1NC(=O)Nc1ccccc1	-141*
SMILES	aSyn UTR act
COc1cc(NC(=O)C/C(C)=N/NC(=O)Cc2ccccc2)c(OC)cc1Cl	-69*
O=C(N/N=C1\CCCc2ccccc21)c1ccc([N+](=O)[O-])cc1	-82*
O=C(CSc1ccc(F)cc1)NC1CCCCC1	-69*
CCc1ccc(CNC(=O)Cc2ccc(NC(=O)C3=C(C)OCCS3)cc2)cc1	66
c1ccc(-c2nc(-c3cccnc3)cs2)cc1	-109*
Cc1nc(NCCOc2ccccc2)sc1C(=O)Nc1ccccc1	-88*
Cc1ccc(-c2nn(-c3ccccc3)cc2CSC(=N)N)cc1	119
Oc1c(-c2cc(-c3ccco3)[nH]n2)ccc2ccccc12	-170*
CC(/C=N/NC(=O)c1cccs1)=C\c1ccco1	-176*
Cc1ccc(NC(=O)CSC2=C(C#N)C(c3ccco3)CC(=O)N2)cc1 (stereo not drawn)	-148*
O=C(CSc1nnc(-c2ccccn2)o1)Nc1ccc(F)cc1	-94*
O=C(Nc1ccc(-c2noc(COc3ccccc3Cl)n2)cc1)c1ccco1	-140*
Cc1cccc(NC(=O)Nc2cccc(C#N)c2)n1	-170*
O=C(CSc1nc2ccccc2[nH]1)Nc1nc(-c2ccc(Br)cc2)cs1	-76*
O=C1NC(=O)/C(=C/c2ccc(-c3cccc([N+](=O)[O-])c3)o2)S1	-126*
C[n+]1c2n(c3ccccc31)N=C(c1cc(C(C)(C)C)c(O)c(C(C)(C)C)c1)CS2	68
O=C(CSc1nnc(-c2ccccn2)o1)Nc1cccc(Cl)c1	-194*
O=C(Nc1nc(-c2ccc(Cl)cc2)cs1)C1=COCCO1	-109*
CCOC(=O)C(C#N)c1ccccn1 (stereo not drawn)	-70*
COc1ccc(OC)c(C(=O)Nc2ccc3[nH]ccc3c2)c1	-112*
O=C(NC(=S)Nc1ncc(Br)cc1Br)c1ccccc1	-153*
CC(=O)OCc1nc2ccccc2s1	-136*
Cc1cc(C)c(-c2csc(NC(=O)/C=C/c3cccs3)n2)c(C)c1	38
Cc1ccc(C(=O)NNC(=O)c2ccco2)cc1	-69*
Cc1ccc(-c2ccnc3c(Cl)c(C)nn23)cc1	69
SMILES	aSyn UTR act
CSc1cccc(NC(=O)c2cnn3ccccc23)c1	-100*
CCNC(=S)Nc1ccc2c(c1)oc1ccccc12	-165*
Oc1c(Br)cc(Br)cc1C=Nc1ccc2c(c1)OCO2	-66*
O=C(NCCNc1ccccc1[N+](=O)[O-])c1cc(F)c(F)cc1Cl	-93*
O=[N+]([O-])c1nn(-c2ccc3c(c2)OCCO3)n(O)c1=NCc1ccccc1Cl	-95*
O=C(NCc1cccs1)c1cc2c(s1)-c1ccccc1OC2	-90*
COc1ccc(C2=Nn3c(nnc3-c3ccc(OC)cc3)SC2)cc1	100
CS(=O)(=O)N1CCc2cc(C(=O)Nc3ccc(Br)cc3)ccc21	-77*
Cc1ccc(C(=O)Nc2cccc(O)c2)cc1S(=O)(=O)N1CCCCCC1	-139*
CN(C)c1ccc(NC(=S)NCC2CCCO2)cc1 (stereo not drawn)	-101*
O=C(CNC(=O)c1ccccc1F)N/N=C/c1cccs1	-94*
O=[N+]([O-])c1ccccc1-c1ccc(C(=S)N2CCCCC2)o1	-107*
CCN(CCn1cccn1)C(=O)CCc1nnc(C2(c3ccc(Cl)cc3)CCC2)o1	-86*
COc1cccc(CNC(=O)Cc2ccc(NC(=O)C3=C(C)OCCS3)cc2)c1	-80*
Oc1c(C(Nc2cccc(C(F)(F)F)c2)c2ccncc2)ccc2cccnc12 (stereo not drawn)	82
CCN(Cc1cnn(C)c1)C(=O)c1cc(COc2ccc3c(c2)CCCC3)on1	-73*
COc1ccc(CNc2ccc(C)c(C)c2)cc1	-72*
Cc1occc1C(=O)NC1CCCCCCC1	-77*
O=C(CSc1nnc(-c2ccccn2)o1)Nc1ccccc1	-71*
Cc1ccc(N/C(N)=N/c2nc(CSc3nnc(C)s3)cc(=O)[nH]2)c(C)c1	83
COc1ccc(N=C(C)C2=C(O)CSC2=O)cc1	-72*
O=C(Nc1ccc2c(c1)OCO2)c1cnccn1	-106*
CNc1nc(-c2ccc3c(c2)CCN3C(=O)c2ccccc2C)cs1	-88*
COc1cccc(/C=C/c2ccccn2)c1O	-98*
CCCCc1ccc(-c2nc(N)n[nH]2)cc1	-100*
SMILES	aSyn UTR act
COc1ccccc1C1=NC(c2ccc(C)cc2)N=C1C (stereo not drawn)	-78*
O=C(Nc1ccc2nc(-c3ccco3)[nH]c2c1)c1cccs1	-190*
O=[N+]([O-])/C(C(Cl)=C(Cl)Cl)=C(\Nc1ccc(F)cc1)n1cncn1	-102*
Cc1ccccc1C(=O)Nc1nnc(-c2ccco2)s1	65
CC1CCc2nc(NC(=O)CN3CCOCC3)sc2C1 (stereo not drawn)	-92*
Cc1ccc(Nc2ncnc(-n3cccc3)n2)cc1Cl	-125*
N#C/C(=C\c1c[nH]c2ccccc12)C(=O)NCC1CCCO1 (stereo not drawn)	-73*
O=C(N/N=C/c1ccc(-c2cccc([N+](=O)[O-])c2)o1)c1cccs1	-118*
COC(=O)CNc1c(-c2ccccn2)nc2ccc(Br)cn12	-83*
Cc1cccc(Nc2nc(-c3ccc(O)cc3O)cs2)n1	-126*
O=C(/C=C/c1ccc(Cl)cc1)NCc1ccco1	-87*
COc1ccc(NC(=O)Nc2ccccc2F)cc1	-134*
CN(C(=O)Nc1ccc(Cl)cc1Cl)C1CCCC1	-118*
O=c1c(-c2nc3ccccc3s2)cccn1Cc1ccccc1	-87*
Cc1csc2nc(CNC(=O)c3ccco3)cn12	-68*
CN(C)S(=O)(=O)c1ccc(-c2cn3ccccc3n2)cc1	-194*

Source: PubChem BioAssay
